Our source for the Potency and outcome values is PubChem BioAssay (NCATS).

The target of assay [1] is DNA repair nuclease/redox regulator APEX1 (Homo sapiens) (UniProt P27695). Description: qHTS Validation Assay for Inhibitors of the Human Apurinic/apyrimidinic Endonuclease 1 (APE1) (AID 1705;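 further: TAMRA fluorescence gain over two minutes as APE1 cuts a quenched THF abasic duplex; series mostly up to about 57 µM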). The method, boiled down:
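Fluorogenic double-stranded THF abasic-site substrate (5'-TAMRA/3'-BHQ-2), 50 nM final. Enzyme preincubated with compound 15 min at room temperature, then substrate added. Kinetic fluorescence (ex 525/em 598 nm) read three times at 60 s intervals; activity taken as third-minus-first read difference.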
A general note: qHTS replaces the single test concentration by a dilution series.

Assay [2] can be described thus: Counterscreen for APE1 Inhibitors: Fluorescent Dye Displacement Validation Assay (AID 1707). The procedure, abridged: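 Thiazole Orange displacement from dsDNA: 250 nM ThO with 50 nM TAMRA-labelled abasic-site (tetrahydrofuran) duplex in 50 mM Tris-HCl pH7.5, 50mM NaCl, 2 mM MgCl2, 0.01% Tween-20. Loss of endpoint fluorescence (ex 480 nm, em 540 nm) flags DNA binders.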
(The purpose of a counterscreen is to sort out artefacts and off-target activity.)

The target in assay [3] is Endonuclease 4 (Escherichia coli (strain K12)) (UniProt P0A6C1). Description: Counterscreen for APE1 Inhibitors: qHTS Validation Assay for Inhibitors of Endonuclease IV (AID 1708). The procedure, abridged: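 2 nM enzyme was preincubated with compounds for 15 min at room temperature in 50 mM Tris-HCl pH 7.5, 50 mM NaCl, 2 mM MgCl2, 1 mM DTT, 0.01% Tween-20. 50 nM THF-abasic TAMRA/BHQ-2 duplex substrate started the reaction.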

Assay [4] can be described thus: qHTS for differential inhibitors of proliferation of Plasmodium falciparum line 7G8 (AID 1815).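 Further: parasite growth measured after three days of incubation.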 Further: potency means the concentration at half of the fitted maximal effect.
Assay [5] is described as follows: qHTS for differential inhibitors of proliferation of Plasmodium falciparum line GB4 (AID 1816).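 Further: parasite growth measured after 72 h incubation.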 Further: potency means the concentration at half of the fitted maximal effect. The conditions noted are these: Potency: Plasmodium falciparum GB4 proliferation inhibition.
Assay [6] is described as follows: qHTS for differential inhibitors of proliferation of Plasmodium falciparum line 3D7 (AID 1876). Further: potency means the concentration at half of the fitted maximal effect.
Assay [7] is described as follows: qHTS for differential inhibitors of proliferation of Plasmodium falciparum line D10 (AID 1877).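 Further: parasites grown with compound for 72 h before DNA staining.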 Further: potency means the concentration at half of the fitted maximal effect.
Assay [8] can be described thus: qHTS for differential inhibitors of proliferation of Plasmodium falciparum line Dd2 (AID 1882). Further: nearly all actives have a fitted effect of over 65% in size. Further: potency means the concentration at half of the fitted maximal effect. The conditions noted are these: Potency: Plasmodium falciparum Dd2 proliferation inhibition. The method, boiled down:
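SYBR Green I DNA fluorescence read-out, ex 485/em 535 nm. Signals were normalized to 0.29 uM artemisinin and DMSO wells, then corrected using vehicle-only plates flanking each stack. Parasite growth ran 72 h in erythrocytes before lysis.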

Assay [9] can be described thus: qHTS for differential inhibitors of proliferation of Plasmodium falciparum line W2 (AID 1883).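 Further: parasites grown with compound for 72 h before lysis and staining.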 Further: potency means the concentration at half of the fitted maximal effect. The conditions noted are these: Potency: Plasmodium falciparum W2 proliferation inhibition.
A short description of assay [10]: qHTS for differential inhibitors of proliferation of Plasmodium falciparum line HB3 (AID 1886).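 Further: parasites grown with compound for 72 h before SYBR Green readout.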 Further: potency means the concentration at half of the fitted maximal effect. The conditions noted are these: Potency: Plasmodium falciparum HB3 proliferation inhibition.
For assay [11], the target named is Ferritin light chain (Equus caballus) (UniProt P02791). Description: qHTS Validation Assay for Identification of Novel General Anesthetics (AID 2323). Further: series mostly up to about 77 µM. The procedure, abridged:
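Horse-spleen apoferritin (10 uM) in PBS with 50% saturated 1-aminoanthracene; compounds pin-transferred, 10 min at room temperature. Fluorescence read at 380/535 nm, normalized to free 1-AMA and 1-AMA/apoferritin values; four-parameter Hill fit.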

Assay [12] has as its target ATP-dependent DNA helicase Q1 (Homo sapiens) (UniProt P46063). Description: qHTS Validation Assay for Inhibitors of RecQ-Like Dna Helicase 1 (RECQ1) (AID 2353). The procedure, abridged: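 50 nM RECQ1T1 preincubated 15 min with compound in Tris pH 8.0 buffer with MgCl2, DTT, Tween-20 and 2.5 ug/ml poly(dI-dC); started with 200 nM TAMRA/BHQ-2 forked duplex and 2 mM ATP. Unwinding read as fluorescence (525/598 nm), two reads 2 h apart.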

Assay [13] concerns the target RecQ-like DNA helicase BLM (Homo sapiens) (UniProt P54132). Description: qHTS Validation Assay for Inhibitors of Bloom's syndrome helicase (BLM) (AID 2364). The procedure, abridged: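 BLM 50 nM in 25 mM Tris-HCl pH 8.0, 5 mM NaCl, 2 mM MgCl2, 1 mM DTT, 0.01% Tween-20, 2.5 ug/ml poly(dI-dC); 15 min cpd preinc, RT. Start: 200 nM forked DNA + 2 mM ATP (final). TAMRA read, 2 reads 2 h apart.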

A short description of assay [14]: Cytometric Cell-Based qHTS for Inhibitors of the mTORC1 Signaling Pathway in MEF (Tsc2-/-, p53-/-) Cells (AID 2660).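 Further: percent of cells above a phospho-rpS6 to PI ratio cutoff in each well; series mostly up to about 38 µM.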 The method, boiled down:
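Readout: Alexa-488 phospho-rpS6 (Ser235/236) intensity divided by PI intensity, thresholded against 7.5 nM rapamycin wells and reported as % positive cells. PI cell count served as the viability measure. Compound exposure was 24 hrs at 37 degree Celsius.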

A short description of assay [15]: High Content Imaging Cell-Based qHTS for Inhibitors of the mTORC1 Signaling Pathway in MEF (Tsc2-/-, p53-/-) Cells (AID 2666).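 Further: percent of cells scored positive for phospho-rpS6 Ser235/236 immunostaining by imaging.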 The method, boiled down:
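Read-out: % positive cells per well, with thresholds from highest- and lowest-signal wells, based on phospho-rpS6 (Ser235/236) intensity normalized to Hoechst nuclear stain. Cells: Tsc2-/-, p53-/- MEFs carrying empty vector; compound 24 hrs, 37 degree Celsius.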

Assay [16] is described as follows: High Content Imaging Cell-Based qHTS for Inhibitors of the mTORC1 Signaling Pathway in MEF Cells (AID 2667).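 Further: Tsc2-/- p53-/- MEFs stably re-expressing wild-type Tsc2 exposed 24 h; series mostly up to about 38 µM.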 The method, boiled down: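 MEF (Tsc2-/-, p53-/-, WT Tsc2 re-expressed); cpd 24 h, 37 °C; PFA fix; Alexa-488 anti-p-rpS6 Ser235/236, PI, Hoechst; IN Cell imaging; Hoechst/Alexa-488 intensity ratio; % active cells, thresholds set from rapamycin and DMSO wells.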

Assay [17] is described as follows: qHTS Assay for Modulators of Human Peripheral Myelin Protein 22 (PMP22) Expression/Activity (AID 1967; active means well fitted curve in the direction sought with a large enough effect in the signal ratio; the % refers to the signal ratio). The procedure, abridged: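 Mouse MSC80 Schwann cells carrying Pmp22 promoter–green click beetle luciferase plus EF-alpha–red luciferase control, dosed 24 h at 37 °C. Dual-filter luminescence, overlap-corrected; %Activity from green/red ratio normalised to untreated cells, concentration-response curves fitted.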

Inconclusive results are not listed. Active and inactive are the calls of the source. Unless noted, the call rests on the fitted dose curve; in most records, active means well fitted curve in the direction sought with a large enough effect; inconclusive means small, poorly fitted or top-dose-only effect, or another doubt; inactive means no such curve, though single readings can be large; an effect the other way counts as inactive or inconclusive.

DNA repair nuclease/redox regulator APEX1 (Homo sapiens), sequence (P27695 whole entry, looked up): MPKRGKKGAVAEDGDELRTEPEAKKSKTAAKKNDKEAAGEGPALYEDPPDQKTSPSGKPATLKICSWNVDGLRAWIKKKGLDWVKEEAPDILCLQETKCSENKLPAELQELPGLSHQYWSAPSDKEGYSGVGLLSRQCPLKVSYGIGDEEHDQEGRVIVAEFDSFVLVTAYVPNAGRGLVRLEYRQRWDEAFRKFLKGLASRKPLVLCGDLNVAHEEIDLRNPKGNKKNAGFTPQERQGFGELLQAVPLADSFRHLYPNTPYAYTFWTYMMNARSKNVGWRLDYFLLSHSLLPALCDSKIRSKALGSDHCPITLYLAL
ATP-dependent DNA helicase Q1 (Homo sapiens), sequence (P46063 whole entry, looked up): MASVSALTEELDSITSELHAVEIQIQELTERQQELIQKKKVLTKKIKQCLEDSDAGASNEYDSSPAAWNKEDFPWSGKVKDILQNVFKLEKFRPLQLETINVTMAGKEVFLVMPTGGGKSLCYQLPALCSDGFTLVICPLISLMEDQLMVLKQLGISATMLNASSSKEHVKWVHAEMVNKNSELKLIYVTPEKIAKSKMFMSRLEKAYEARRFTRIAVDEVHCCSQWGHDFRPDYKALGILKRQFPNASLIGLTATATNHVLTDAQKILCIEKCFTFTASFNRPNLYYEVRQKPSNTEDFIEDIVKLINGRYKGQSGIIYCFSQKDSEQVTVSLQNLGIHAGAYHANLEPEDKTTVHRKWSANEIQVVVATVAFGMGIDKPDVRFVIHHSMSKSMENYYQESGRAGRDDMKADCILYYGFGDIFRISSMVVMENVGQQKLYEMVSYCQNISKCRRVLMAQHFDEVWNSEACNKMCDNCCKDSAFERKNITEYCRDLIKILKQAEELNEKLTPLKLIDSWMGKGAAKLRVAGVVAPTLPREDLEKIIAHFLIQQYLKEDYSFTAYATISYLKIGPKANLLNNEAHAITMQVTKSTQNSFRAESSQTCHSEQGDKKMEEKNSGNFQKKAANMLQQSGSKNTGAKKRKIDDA
Ferritin light chain (Equus caballus), sequence (P02791 2-175 limits assumed): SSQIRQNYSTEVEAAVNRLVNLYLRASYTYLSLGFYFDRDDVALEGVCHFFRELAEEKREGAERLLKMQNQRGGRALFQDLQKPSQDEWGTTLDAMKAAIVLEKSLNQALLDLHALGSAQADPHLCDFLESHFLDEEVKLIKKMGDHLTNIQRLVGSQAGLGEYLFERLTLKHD
RecQ-like DNA helicase BLM (Homo sapiens), sequence (P54132 whole entry, looked up): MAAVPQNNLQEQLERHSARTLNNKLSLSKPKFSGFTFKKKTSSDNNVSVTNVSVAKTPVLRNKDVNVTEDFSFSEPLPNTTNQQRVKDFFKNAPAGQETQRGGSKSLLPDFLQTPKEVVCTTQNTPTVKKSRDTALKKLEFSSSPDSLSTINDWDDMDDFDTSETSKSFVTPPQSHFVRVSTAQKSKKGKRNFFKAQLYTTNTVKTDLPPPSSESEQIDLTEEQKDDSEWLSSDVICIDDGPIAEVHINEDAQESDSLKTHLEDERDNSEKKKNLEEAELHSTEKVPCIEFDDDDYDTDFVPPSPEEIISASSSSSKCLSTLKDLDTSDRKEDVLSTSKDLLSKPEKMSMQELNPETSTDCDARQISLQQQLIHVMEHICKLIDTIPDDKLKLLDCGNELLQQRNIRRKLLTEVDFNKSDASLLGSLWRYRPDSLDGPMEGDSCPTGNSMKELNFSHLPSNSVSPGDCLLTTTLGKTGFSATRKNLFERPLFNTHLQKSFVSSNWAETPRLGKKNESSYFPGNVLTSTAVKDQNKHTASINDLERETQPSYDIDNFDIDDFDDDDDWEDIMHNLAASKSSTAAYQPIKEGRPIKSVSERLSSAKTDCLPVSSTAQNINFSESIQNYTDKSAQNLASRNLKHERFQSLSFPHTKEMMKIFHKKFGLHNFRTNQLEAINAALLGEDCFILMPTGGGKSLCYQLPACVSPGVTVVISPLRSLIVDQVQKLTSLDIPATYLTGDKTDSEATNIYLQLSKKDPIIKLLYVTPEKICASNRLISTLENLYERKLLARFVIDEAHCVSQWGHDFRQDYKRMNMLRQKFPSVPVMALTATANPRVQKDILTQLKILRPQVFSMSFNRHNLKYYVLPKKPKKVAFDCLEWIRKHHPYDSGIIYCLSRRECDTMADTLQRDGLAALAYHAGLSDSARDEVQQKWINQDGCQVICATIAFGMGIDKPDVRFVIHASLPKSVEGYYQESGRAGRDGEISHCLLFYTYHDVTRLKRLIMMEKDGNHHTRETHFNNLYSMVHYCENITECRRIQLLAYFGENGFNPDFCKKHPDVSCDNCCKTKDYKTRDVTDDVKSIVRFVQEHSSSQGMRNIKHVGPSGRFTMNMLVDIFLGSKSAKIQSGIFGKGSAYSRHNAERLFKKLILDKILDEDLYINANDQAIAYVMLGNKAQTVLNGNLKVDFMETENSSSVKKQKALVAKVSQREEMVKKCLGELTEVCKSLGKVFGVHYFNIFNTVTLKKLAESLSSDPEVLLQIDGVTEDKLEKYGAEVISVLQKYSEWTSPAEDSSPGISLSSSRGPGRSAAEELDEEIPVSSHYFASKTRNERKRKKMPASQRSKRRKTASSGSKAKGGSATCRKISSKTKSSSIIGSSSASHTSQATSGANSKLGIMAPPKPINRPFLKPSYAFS

Take `CCCN(CCC)[C@@H]1CCc2cccc(O)c2C1`: the Potency entry in assay [1], in [2], in [3], in assay [12], in assay [13] and in assay [14] was “inactive” throughout. Moreover, the Potency entry in assay [15] and in [16] was “inactive” throughout. For the same compound, the Potency in assay [4] is 3.55 µM (active); in [5], 3.16 µM (active); in assay [6], 10 µM (active); in [7], 10 µM (active); in [8], 8.91 µM (active); in [9] it was 2.51 µM (active). Moreover, the Potency in assay [10] was 10 µM (active). In assay [11], the call was inactive.
For the compound `NC(CCCCCP(=O)(O)O)C(=O)O` (stereo not drawn), the Potency entry in assay [1], in assay [2], in [3], in [4], in assay [5] and in assay [6] was “inactive” each time. Besides, the Potency entry in assay [7], in assay [8], in assay [9], in assay [10], in [12] and in [14] was “inactive” throughout. Besides, the Potency result in [15] and in assay [16] was “inactive” in each case. Moreover, the compound was classed as inactive in assay [17] and in [11].
As for `C[N+]1(C)CCN(c2ccccc2)CC1`, the Potency result in assay [1], in [2], in [3], in assay [4], in [5] and in assay [7] was “inactive” throughout. The Potency entry in assay [8], in assay [10], in [14], in assay [15] and in assay [16] was “inactive” each time. In assay [11], the call was inactive.
On to `CC(C)CC(NP(=O)(O)O[C@@H]1O[C@@H](C)[C@H](O)[C@@H](O)[C@H]1O)C(=O)NC(Cc1c[nH]c2ccccc12)C(=O)O` (stereo partly drawn), for which the Potency entry in assay [1], in [2], in assay [3], in [4], in assay [5] and in assay [6] was “inactive” throughout. In addition, the Potency entry in assay [7], in assay [8], in [9], in assay [10] and in assay [13] was “inactive” in each case. The compound was called inactive in assay [17] and in assay [11].
On to `CN1CC[C@@]2(C)c3cc(O)ccc3N(C)C12` (stereo partly drawn), for which the Potency result in [1], in assay [2], in assay [3], in assay [14], in assay [15] and in assay [16] was “inactive” each time. The Potency in assay [4] is 12.6 µM (active); in [5], 11.2 µM (active); in assay [6], 11.2 µM (active); in [7], 14.1 µM (active); in assay [8] it was 12.6 µM (active); in assay [9], 12.6 µM (active). Further, in [10], the Potency was 8.91 µM (active). Also, in assay [11], the compound was called inactive.
With `CN1C2CCC1CC(OC(c1ccccc1)c1ccccc1N)C2` (stereo not drawn), the Potency result in [1], in [2], in assay [3], in assay [13], in assay [14] and in assay [15] was “inactive” in each case. Further, in assay [16], the Potency entry is “inactive”. Moreover, the Potency in [4] was 8.91 µM (active); in assay [5], 5.62 µM (active); in assay [6], 11.2 µM (active); in assay [9], 2.51 µM (active); in [10], 10 µM (active). The call in assay [11] was inactive.
For `Cc1[nH]c2ccc(O)cc2c1CCN`, the Potency result in assay [1], in assay [2], in [3], in assay [4], in assay [5] and in assay [6] was “inactive” in each case. The Potency result in assay [7], in [8], in assay [9], in assay [10], in [12] and in [14] was “inactive” throughout. Besides, the Potency result in assay [15] and in [16] was “inactive” each time. Besides, the outcome in assay [17] and in [11] was inactive.
As for `Oc1ccc2c3c1O[C@H]1c4[nH]c5ccccc5c4C[C@@]4(O)C(C2)N(CC2CC2)CCC314` (stereo partly drawn), the Potency entry in assay [1], in assay [2], in assay [3], in [12], in [13] and in assay [15] was “inactive” each time. In addition, the Potency in [4] was 8.91 µM (active); in [5], 8.91 µM (active); in assay [6], 10 µM (active); in assay [7] it was 12.6 µM (active); in assay [8], 8.91 µM (active); in assay [9], 6.31 µM (active). For the same compound, in [11], the outcome was inactive.
